Data reported in PubChem BioAssay (EPA / NIEHS).
Inconclusive results are not listed. Some structures have more than one record in an assay (separate samples or runs), and their calls can disagree. Active and inactive are the calls of the source. Rule for the calls, unless noted: active = hit-call score of the fitted dose curve at least 0.9, where 1 is the maximum; inconclusive = response in the unintended direction; inactive = score below 0.9.

System: not listed separately
Experiment: CCTE_Mundy_HCI_iCellGluta_NOG_NeuronCount: CCTE's Neurite Outgrowth Assay in iCellGluta cells for Neuron Count, Mundy Lab (AID 2284340);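 note: cells fixed about 48 h after compound addition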
Details: not given
Outline: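 Neuron count read by automated high-content imaging of Hoechst 33342 and betaIII-tubulin/Alexa Fluor-488 labelling in human iPSC glutamatergic neurons. Activity fitted relative to DMSO.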

With Cc1c(COC(=O)[C@@H]2[C@H](/C=C(\Cl)C(F)(F)F)C2(C)C)cccc1-c1ccccc1 as the compound, how does the AC50 read?
The AC50 was 12.8 µM (active).

With COC(=O)N(C(=O)N1CO[C@@]2(C(=O)OC)Cc3cc(Cl)ccc3C2=N1)c1ccc(OC(F)(F)F)cc1 as the compound, how does the outcome read?
Its outcome is “inactive”.

Which outcome does the source give for CCSC(=O)N1CCCCCC1 here?
The outcome was “inactive”.

With C=C(C)CN(CC)c1c([N+](=O)[O-])cc(C(F)(F)F)cc1[N+](=O)[O-] as the compound, how does the AC50 read?
Its AC50 is 31.1 µM (active).

With CC(C)(C)C(=O)C(Oc1ccc(Cl)cc1)n1cncn1 (stereo not drawn) as the compound, how does the outcome read?
The outcome was “inactive”.

With CNC(=O)Oc1cccc2ccccc12 as the compound, how does the outcome read?
Its outcome is “inactive”.

For CCNC(=O)NC(=O)C(C#N)=NOC, which outcome is on record?
Its outcome is “inactive”.

With N#CN=C1SCCN1Cc1ccc(Cl)nc1 as the compound, how does the outcome read?
The outcome was “inactive”.

For O=C(Nc1ccccc1-c1ccc(Cl)cc1)c1cccnc1Cl, which AC50 is on record?
Its AC50 is 50 µM (active).

What about the outcome of the same compound?
Its outcome is “inactive”.

Which outcome does the source give for CS(=O)(=O)c1cc(C(F)(F)F)ccc1C(=O)c1cnoc1C1CC1 here?
Its outcome is “inactive”.

For CC1(C)C(C=C(Cl)Cl)C1C(=O)OC(C#N)c1cccc(Oc2ccccc2)c1 (stereo not drawn), which outcome is on record?
The outcome was “inactive”.

Which AC50 does the source give for COP(=S)(OC)SCn1nnc2ccccc2c1=O here?
Its AC50 is 24.4 µM (active).

For CN/C(=N\[N+](=O)[O-])NCc1cnc(Cl)s1, which outcome is on record?
Its outcome is “inactive”.

For CO/N=C(/C1=NOCCO1)c1ccccc1Oc1ncnc(Oc2ccccc2Cl)c1F, which AC50 is on record?
The AC50 was 39.4 µM (active).

System: SERPINA7 (gene 6906)
Experiment: CCTE_GLTED_hTBG: CCTE's human Thyroxine-binding Globulin (TBG) Inhibition Assay, Great Lakes Toxicology and Ecology Division (GLTED) Lab (AID 2284343);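 note: active chemicals lower fluorescence versus DMSO baseline by displacing probe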
Details: not given
Outline: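 hTBG + test chem, 2 h; ANSA probe displacement; fluorescence readout ex380/em475; DMSO = neg ctrl/baseline; cell-free.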

Which outcome does the source give for Cn1c(-c2ccccc2)cc(-c2ccccc2)[n+]1C here?
The outcome was “inactive”.

For C=C(C)CN(CC)c1c([N+](=O)[O-])cc(C(F)(F)F)cc1[N+](=O)[O-], which AC50 is on record?
The AC50 was 8.89 µM (active).

For CCOP(=O)(OCC)Oc1nc(Cl)c(Cl)cc1Cl, which AC50 is on record?
The AC50 was 14.9 µM (active).

With CCCCOCN(C(=O)CCl)c1c(CC)cccc1CC as the compound, how does the AC50 read?
Its AC50 is 19.1 µM (active).

For CCCN(CC)CC1COC2(CCC(C(C)(C)C)CC2)O1 (stereo not drawn), which outcome is on record?
Its outcome is “inactive”.

For CCOC(=O)C(C)OC(=O)c1cc(Oc2ccc(C(F)(F)F)cc2Cl)ccc1[N+](=O)[O-] (stereo not drawn), which outcome is on record?
Its outcome is “inactive”.

Which AC50 does the source give for CCCCC(O)(Cn1cncn1)c1ccc(Cl)cc1Cl (stereo not drawn) here?
The AC50 was 11.3 µM (active).

With OC(c1ccc(Cl)cc1)(c1ccc(Cl)cc1)C(Cl)(Cl)Cl as the compound, how does the AC50 read?
The AC50 was 5.3 µM (active).

With CC(C)Oc1cccc(NC(=O)c2ccccc2C(F)(F)F)c1 as the compound, how does the AC50 read?
The AC50 was 50 µM (active).

Which AC50 does the source give for CC1(C)CCC(=Cc2ccc(Cl)cc2)C1(O)Cn1cncn1 (stereo not drawn) here?
The AC50 was 36.4 µM (active).

System: not listed separately
Experiment: CCTE_Deisenroth_H295R-HTRF_384WELL_ESTRADIOL: CCTE's H295R-HTRF Assay Evaluation of Estradiol Concentration, Deisenroth Lab (AID 2284361; active = hit-call score of the fitted dose curve at least 0.9, where 1 is the maximum; inactive = score below 0.9)
Details: actives raise or lower the signal
Outline: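 H295R cells exposed 48 h to chemicals at 0.001 - 100 uM final (nine points, triplicate); estradiol in conditioned medium measured by HTRF immunoassay, fitted bidirectionally versus DMSO. Viability by CellTiter-Glo on same plates.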

For CCSC(=O)N1CCCCCC1, which outcome is on record?
The outcome was “inactive”.

With CC(C)(C)C(=O)C(Oc1ccc(Cl)cc1)n1cncn1 (stereo not drawn) as the compound, how does the outcome read?
Its outcome is “inactive”.

For CCCCC(C#N)(Cn1cncn1)c1ccc(Cl)cc1 (stereo not drawn), which outcome is on record?
Its outcome is “inactive”.
